Experimental data reported in PubChem BioAssay AID485270 (The Scripps Research Institute Molecular Screening Center, 2010).
About 5,800 (1.8%) of roughly 330,000 compounds were called active. This excerpt belongs to a sample that is enriched for actives. Values without a mark were called inactive. No stated cut-off is given here; in the data, active means inhibition mostly above about 38% (no sharp cut-off); inactive means mostly below about 40%.

What follows are molecules tested against Orexin/Hypocretin receptor type 1 (Homo sapiens) (UniProt O43613) (assay: antagonists of human orexin 1 receptor (OX1R) (AID 485270;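 further: 0% = agonist challenge alone and 100% = reference antagonist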)). Conditions: OX1R-expressing cells, FRET antagonist read-out; at 6.6 µM; stronger effect = higher value.
Orexin/Hypocretin receptor type 1 (Homo sapiens), sequence (O43613 whole entry, looked up): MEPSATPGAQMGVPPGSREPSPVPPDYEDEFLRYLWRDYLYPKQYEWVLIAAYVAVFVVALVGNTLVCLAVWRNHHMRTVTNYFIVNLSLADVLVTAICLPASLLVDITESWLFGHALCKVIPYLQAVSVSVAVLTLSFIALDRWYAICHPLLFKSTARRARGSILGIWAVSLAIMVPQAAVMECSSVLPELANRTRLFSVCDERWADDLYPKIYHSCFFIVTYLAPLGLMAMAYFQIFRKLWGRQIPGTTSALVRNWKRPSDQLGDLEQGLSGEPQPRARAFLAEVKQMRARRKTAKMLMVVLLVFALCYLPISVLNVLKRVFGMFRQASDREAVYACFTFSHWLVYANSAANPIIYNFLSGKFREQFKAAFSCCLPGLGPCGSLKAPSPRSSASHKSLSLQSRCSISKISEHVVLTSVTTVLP

Structure (SMILES)	inhibition
CN(c1ccccc1)c1ccc([N+](=O)[O-])c2nonc12	73.5% (active)
COc1ccc2c(c1O)-c1cccc3c1[C@@H](C2)N(C)CC3	21.8%
CNC(=O)Nc1ccc(C(O)(C(=O)OC)C(F)(F)F)cc1 (stereo not given)	1.75%
O=c1[nH]c(CN2CC=C(c3ccccc3)CC2)nc2scc(-c3cccs3)c12	7.54%
COc1ccccc1N=Nc1c(O)[nH]c(=S)[nH]c1=O	55.9% (active)
O=C1N=c2ccccc2=C/C1=C\c1c(O)[nH]c(=S)[nH]c1=O	42.6%
CN1CCN(Cc2ccc(OC(F)(F)F)cc2)CC1	2.95%
O=C(N/N=C/c1c(O)n(C2CC2)c(=S)[nH]c1=O)c1ccccc1Cl	16.5%
Cc1cccc2c(CCN)c[nH]c12	13.2%
Cc1nc2ccc(N3CCN(C)CC3)cc2nc1C	36.4%
CCN1CCN(c2ccc([N+](=O)[O-])cc2C#N)CC1	30.8%
CC(=O)Nc1ccc(C(=O)C(Cc2ccccc2)N(C)C)cc1 (stereo not given)	4.57%
O=C(N/N=C/c1c(O)n(Cc2ccccc2)c(=O)[nH]c1=O)c1ccccc1	20.1%
O=C(N/N=C/c1c(O)n(C2CC2)c(=S)[nH]c1=O)c1ccccc1	48.4% (active)
O=C(Cc1ccccc1)N1CCN(C2CCCCCC2)CC1	-3.88%
CCOCCc1c(O)[nH]c(=S)[nH]c1=O	-2.14%
CN1CCN(c2cc(N3CCNCC3)ccc2[N+](=O)[O-])CC1	61% (active)
O=C(CSC1c2ccccc2-c2ccccc21)N/N=C/c1ccccc1	53.4%
CCN(CC)c1ccc([N+](=O)[O-])c2cccnc12	28.8%
COc1cccc(-c2nc3ccc(N4CCN(C)CC4)cc3[nH]2)c1	20.4%
